# Results: the supplement of paper PMC8728848
# The full list was thinned out, with the strongest signals kept by preference.
# How the values were obtained:
# Assay in all cases: glycan array binding signal (z-score within array); higher = stronger binding
# Settings in all cases: glycan notation: IUPAC condensed, linker removed
# [1] = target: GlcNAc(a1-4)Gal(b1-3)GlcNAc
# Procedure, shortened: (§1)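 Glycan array data came from 3228 arrays in the Consortium for Functional Glycomics database, and only arrays with an available protein sequence were kept. Glycan names were put into IUPAC-condensed notation, and columns mapping to the same glycan were averaged. The binding signal is a within-array Z-score, averaged across arrays of one protein sequence run at different concentrations or buffers and across linkers. A negative Z-score can be read as non-binding.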
# [2] = target: GlcNAc(b1-2)[GlcNAc(b1-4)]Man(a1-3)[GlcNAc(b1-2)Man(a1-6)]Man(b1-4)GlcNAc(b1-4)GlcNAc
# Procedure, shortened: as §1
# [3] = target: GlcNAc(b1-3)[GlcNAc(b1-6)]GalNAc
# Procedure, shortened: as §1
# [4] = target: GlcNAc(b1-4)GlcNAc(b1-4)GlcNAc
# Procedure, shortened: as §1
# [5] = target: GlcNAc(b1-4)[GlcNAc(b1-6)]GalNAc
# Procedure, shortened: as §1
# [6] = target: Man(a1-2)Man(a1-2)Man(a1-3)Man
# Procedure, shortened: as §1
# [7] = target: Man(a1-2)Man(a1-3)[Man(a1-2)Man(a1-6)]Man(a1-6)[Man(a1-2)Man(a1-2)Man(a1-3)]Man(b1-4)GlcNAc(b1-4)GlcNAc
# Procedure, shortened: as §1
# [8] = target: Man(a1-2)Man(a1-3)[Man(a1-6)]Man(a1-6)[Man(a1-2)Man(a1-3)]Man(b1-4)GlcNAc(b1-4)GlcNAc
# Procedure, shortened: as §1
# [9] = target: Man(a1-2)Man(a1-6)[Man(a1-3)]Man(a1-6)[Man(a1-2)Man(a1-2)Man(a1-3)]Man(b1-4)GlcNAc(b1-4)GlcNAc
# Procedure, shortened: as §1
# Man(a1-3)[Man(a1-6)]Man = target: Man(a1-3)[Man(a1-6)]Man
# Procedure, shortened: as §1
# [10] = target: Man(a1-3)[Man(a1-6)]Man(a1-6)[Man(a1-2)Man(a1-3)]Man(b1-4)GlcNAc(b1-4)GlcNAc
# Procedure, shortened: as §1
# [11] = target: Man(a1-3)[Man(a1-6)]Man(a1-6)[Man(a1-3)]Man
# Procedure, shortened: as §1
# [12] = target: Man(a1-3)[Man(a1-6)]Man(a1-6)[Man(a1-3)]Man(b1-4)GlcNAc(b1-4)GlcNAc
# Procedure, shortened: as §1
# [13] = target: Man(a1-3)[Man(a1-6)]Man(b1-4)GlcNAc(b1-4)GlcNAc
# Procedure, shortened: as §1
# [14] = target: Man(a1-3)[Man(a1-6)]Man(b1-4)GlcNAc(b1-4)[Fuc(a1-6)]GlcNAc
# Procedure, shortened: as §1
# Man(b1-4)GlcNAc = target: Man(b1-4)GlcNAc
# Procedure, shortened: as §1
# [15] = target: Neu5Ac(a2-3)Gal(b1-3)GlcNAc(b1-2)Man
# Procedure, shortened: as §1
# [16] = target: Neu5Ac(a2-3)Gal(b1-3)GlcNAc(b1-3)Gal(b1-4)GlcNAc
# Procedure, shortened: as §1
# [17] = target: Neu5Ac(a2-3)Gal(b1-3)GlcNAc(b1-3)GalNAc
# Procedure, shortened: as §1
# [18] = target: Neu5Ac(a2-3)Gal(b1-3)GlcNAc6S
# Procedure, shortened: as §1
# [19] = target: Neu5Ac(a2-3)Gal(b1-4)GlcNAc
# Procedure, shortened: as §1
# [20] = target: Neu5Ac(a2-3)Gal(b1-4)GlcNAc(b1-3)Gal(b1-4)GlcNAc(b1-3)Gal(b1-4)GlcNAc
# Procedure, shortened: as §1
# [21] = target: Neu5Ac(a2-3)Gal(b1-4)[Fuc(a1-3)]GlcNAc(b1-3)Gal
# Procedure, shortened: as §1
# [22] = target: Neu5Ac(a2-3)Gal6S(b1-4)[Fuc(a1-3)]GlcNAc
# Procedure, shortened: as §1
# [23] = target: Neu5Ac(a2-6)Gal(b1-3)GlcNAc(b1-3)[Gal(b1-4)GlcNAc(b1-6)]Gal(b1-4)Glc
# Procedure, shortened: as §1
# [24] = target: Neu5Ac(a2-6)Gal(b1-4)GlcNAc(b1-2)Man(a1-6)[Man(a1-3)]Man(b1-4)GlcNAc(b1-4)GlcNAc
# Procedure, shortened: as §1
# [25] = target: Neu5Ac(a2-8)Neu5Ac(a2-8)Neu5Ac
# Procedure, shortened: as §1
# [26] = target: Neu5Ac(b2-6)Gal(b1-4)GlcNAc
# Procedure, shortened: as §1
# [27] = target: Neu5Gc(a2-8)Neu5Gc(a2-3)Gal(b1-4)GlcNAc(b1-3)Gal(b1-4)GlcNAc
# Procedure, shortened: as §1
binder,measurement,setting,value
"NPA (Narcissus pseudonarcissus), C0HM45 (protein) DNILYSGETLSPGEFLNNGRYVFIMQEDCNLVLYDVDKPIWATNTGGLDRRCHLSMQSDGNLVVYSPRNNPIWASNTGGENGNYVCVLQKDRNVVIYGTARWATGTNIH",glycan array binding signal (z-score),[1],-0.152
same,glycan array binding signal (z-score),[2],-0.076
same,glycan array binding signal (z-score),[3],-0.147
same,glycan array binding signal (z-score),[4],-0.122
same,glycan array binding signal (z-score),[5],-0.146
same,glycan array binding signal (z-score),[6],0.268
same,glycan array binding signal (z-score),[7],0.144
same,glycan array binding signal (z-score),[8],2.38
same,glycan array binding signal (z-score),[9],1.83
same,glycan array binding signal (z-score),Man(a1-3)[Man(a1-6)]Man,5.21
same,glycan array binding signal (z-score),[10],5.6
same,glycan array binding signal (z-score),[11],2.47
same,glycan array binding signal (z-score),[12],5.37
same,glycan array binding signal (z-score),[13],10.1
same,glycan array binding signal (z-score),[14],5.34
same,glycan array binding signal (z-score),Man(b1-4)GlcNAc,-0.151
same,glycan array binding signal (z-score),[15],-0.122
same,glycan array binding signal (z-score),[16],-0.153
same,glycan array binding signal (z-score),[17],-0.14
same,glycan array binding signal (z-score),[18],-0.124
same,glycan array binding signal (z-score),[19],-0.154
same,glycan array binding signal (z-score),[20],-0.151
same,glycan array binding signal (z-score),[21],-0.162
same,glycan array binding signal (z-score),[22],-0.158
same,glycan array binding signal (z-score),[23],-0.144
same,glycan array binding signal (z-score),[24],3.41
same,glycan array binding signal (z-score),[25],-0.156
same,glycan array binding signal (z-score),[26],-0.154
same,glycan array binding signal (z-score),[27],-0.146
